# From PubChem BioAssay (EPA / NIEHS)
# Results filed as inconclusive are left out. Calls of active or inactive are those of the source. Rule for the calls: active = hit-call score of the fitted dose curve at least 0.9, where 1 is the maximum; inconclusive = response in the unintended direction; inactive = score below 0.9.
# Target: human Vascular Endothelial Growth Factor Receptor 2 (VEGFR2), KDR (gene 3791) (UniProt P35968)
# Assay: NVS_ENZ_hVEGFR2: NovaScreen (NVS) Enzymatic Assay for human Vascular Endothelial Growth Factor Receptor 2 (VEGFR2) (AID 2283230)
# Outline: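 Cell-free recombinant VEGFR2 kinase, fluorescent substrate with electrophoretic mobility-shift separation; read 1 h after dosing. Screened at 25 uM in duplicate, hits to concentration-response up to 50 uM; loss-of-signal versus DMSO.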
# human Vascular Endothelial Growth Factor Receptor 2 (VEGFR2), KDR (gene 3791), sequence (P35968 whole entry, looked up): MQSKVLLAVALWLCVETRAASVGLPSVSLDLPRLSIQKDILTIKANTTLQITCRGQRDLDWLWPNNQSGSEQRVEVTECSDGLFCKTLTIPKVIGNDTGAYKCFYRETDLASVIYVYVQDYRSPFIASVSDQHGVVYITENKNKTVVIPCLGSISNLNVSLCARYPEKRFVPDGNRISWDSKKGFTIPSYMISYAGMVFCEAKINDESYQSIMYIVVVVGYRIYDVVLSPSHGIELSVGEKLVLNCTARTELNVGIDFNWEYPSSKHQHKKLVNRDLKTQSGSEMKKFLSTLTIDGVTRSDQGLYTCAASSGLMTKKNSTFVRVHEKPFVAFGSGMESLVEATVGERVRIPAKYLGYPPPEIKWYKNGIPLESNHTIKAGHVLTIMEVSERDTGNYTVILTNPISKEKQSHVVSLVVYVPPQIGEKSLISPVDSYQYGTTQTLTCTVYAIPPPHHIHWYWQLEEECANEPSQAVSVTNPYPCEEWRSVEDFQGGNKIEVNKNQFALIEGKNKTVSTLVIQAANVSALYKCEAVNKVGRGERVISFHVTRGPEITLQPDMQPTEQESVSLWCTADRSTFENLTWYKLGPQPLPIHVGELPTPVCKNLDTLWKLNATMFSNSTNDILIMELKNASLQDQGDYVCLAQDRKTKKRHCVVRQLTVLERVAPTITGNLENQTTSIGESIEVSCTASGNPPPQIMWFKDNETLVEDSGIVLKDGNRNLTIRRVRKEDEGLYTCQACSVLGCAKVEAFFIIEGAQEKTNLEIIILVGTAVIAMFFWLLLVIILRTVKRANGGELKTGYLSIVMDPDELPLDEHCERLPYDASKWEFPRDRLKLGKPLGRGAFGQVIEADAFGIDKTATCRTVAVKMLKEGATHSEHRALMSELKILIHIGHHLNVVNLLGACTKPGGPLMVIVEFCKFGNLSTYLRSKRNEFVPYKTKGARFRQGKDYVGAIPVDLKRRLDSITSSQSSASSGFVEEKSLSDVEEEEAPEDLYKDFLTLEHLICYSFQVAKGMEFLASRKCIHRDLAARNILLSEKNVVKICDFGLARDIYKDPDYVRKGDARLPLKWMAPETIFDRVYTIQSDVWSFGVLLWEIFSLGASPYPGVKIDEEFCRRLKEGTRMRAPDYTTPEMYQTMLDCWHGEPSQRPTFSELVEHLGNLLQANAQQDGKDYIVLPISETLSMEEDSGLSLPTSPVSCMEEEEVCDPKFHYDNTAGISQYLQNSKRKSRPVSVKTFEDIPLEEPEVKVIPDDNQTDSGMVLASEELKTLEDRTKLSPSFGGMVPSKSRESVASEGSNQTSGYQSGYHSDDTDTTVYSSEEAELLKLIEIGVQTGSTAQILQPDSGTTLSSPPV
row,Structure (SMILES),outcome
1,Cc1c2ccccc2c(C)c2c1ccc1ccccc12,inactive
2,CCCCOC(=O)c1ccc(O)cc1,inactive
3,COc1cc(C(=O)NC2CCN(C)CC2)ccc1Nc1ncc2c(n1)N(C1CCCC1)CC(F)(F)C(=O)N2C,inactive
4,CCN(Cc1cccnc1)C(=O)c1cccc(Cl)c1[C@]1(C)C(=O)N(Cc2ccc(OC)cc2OC)c2ccc(Cl)cc21,inactive
5,CC(C)(C)c1cc(/C=C2\SC(N)=NC2=O)cc(C(C)(C)C)c1O,inactive

# Target: sheep Cyclooxygenase-2 (Cox2), PTGS2 (gene 443460) (UniProt P79208)
# Sequence (P79208 whole entry, looked up): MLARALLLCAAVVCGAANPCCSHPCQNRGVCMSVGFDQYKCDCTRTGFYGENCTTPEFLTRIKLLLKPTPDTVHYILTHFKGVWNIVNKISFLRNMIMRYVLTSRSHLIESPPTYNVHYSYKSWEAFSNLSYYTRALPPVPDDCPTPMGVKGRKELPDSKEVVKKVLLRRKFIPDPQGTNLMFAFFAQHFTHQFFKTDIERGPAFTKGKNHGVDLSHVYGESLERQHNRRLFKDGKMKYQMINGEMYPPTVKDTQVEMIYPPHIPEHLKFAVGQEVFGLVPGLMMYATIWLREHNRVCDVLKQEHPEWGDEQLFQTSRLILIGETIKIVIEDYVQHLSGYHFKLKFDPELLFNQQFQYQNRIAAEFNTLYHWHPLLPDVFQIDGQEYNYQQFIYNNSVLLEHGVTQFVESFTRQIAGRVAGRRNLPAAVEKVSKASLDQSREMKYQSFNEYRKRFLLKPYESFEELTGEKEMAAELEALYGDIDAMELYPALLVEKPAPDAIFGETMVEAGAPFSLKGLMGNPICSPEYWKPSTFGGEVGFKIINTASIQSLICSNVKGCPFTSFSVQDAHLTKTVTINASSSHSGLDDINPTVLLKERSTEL
# Assay: NVS_ENZ_oCOX2: NovaScreen (NVS) Enzymatic Assay for sheep Cyclooxygenase-2 (Cox2) (AID 2283231)
# Outline: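 Enzyme from ovine placenta, cell-free; colorimetric absorbance read 0.66 hour after dosing, loss of signal vs DMSO. Screened in duplicate at 25 uM, then concentration-response up to 50 uM.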
Structure (SMILES),AC50,outcome
CCCCCCCCOC(=O)c1cc(O)c(O)c(O)c1,18.3 µM (active),–
CC1=CC(=O)/C(=C(/C)O)C(=O)O1,–,inactive
O=CCCCC=O,15.4 µM (active),–
CCCOC(=O)c1cc(O)c(O)c(O)c1,14.8 µM (active),–
CCCCOC(=O)c1ccc(O)cc1,7.62 µM (active),–
CO[C@H]1/C=C/O[C@@]2(C)Oc3c(C)c(O)c4c(O)c(c(/C=N/N5CCN(C)CC5)c(O)c4c3C2=O)NC(=O)/C(C)=C\C=C\[C@H](C)[C@H](O)[C@@H](C)[C@@H](O)[C@@H](C)[C@H](OC(C)=O)[C@@H]1C,7.74 µM (active),–
COc1cc(C(=O)NC2CCN(C)CC2)ccc1Nc1ncc2c(n1)N(C1CCCC1)CC(F)(F)C(=O)N2C,15.2 µM (active),–

# Target: rat Catechol-O-Methyl Transferase (COMT), Comt (gene 24267) (UniProt P22734)
# Sequence (P22734 whole entry, looked up): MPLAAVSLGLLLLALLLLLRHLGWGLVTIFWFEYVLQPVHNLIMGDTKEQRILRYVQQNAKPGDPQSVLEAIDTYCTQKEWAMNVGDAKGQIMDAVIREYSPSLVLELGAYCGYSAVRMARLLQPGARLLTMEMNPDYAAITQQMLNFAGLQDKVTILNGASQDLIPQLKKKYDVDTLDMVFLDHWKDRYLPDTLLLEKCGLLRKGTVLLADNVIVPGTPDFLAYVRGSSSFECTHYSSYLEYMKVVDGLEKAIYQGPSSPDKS
# Assay: NVS_ENZ_rCOMT: NovaScreen (NVS) Enzymatic Assay for rat Catechol-O-Methyl Transferase (COMT) (AID 2283235)
# Outline: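 Rat dorsal striatum extract served as COMT source; product quantified by HPLC/spectrophotometry, read at 0 h after dosing. Primary single-concentration screen at 25 uM, followed by concentration series to a 50 uM maximum.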
row,Structure (SMILES),AC50
1,CCCCCCCCOC(=O)c1cc(O)c(O)c(O)c1,2.54 µM (active)
2,CCCOC(=O)c1cc(O)c(O)c(O)c1,0.454 µM (active)
3,O=C1O[C@H]([C@@H](O)CO)C(O)=C1O,11.5 µM (active)

# Target: sheep Cyclooxygenase-1 (Cox1), PTGS1 (gene 443551) (UniProt P05979)
# Sequence (P05979 whole entry, looked up): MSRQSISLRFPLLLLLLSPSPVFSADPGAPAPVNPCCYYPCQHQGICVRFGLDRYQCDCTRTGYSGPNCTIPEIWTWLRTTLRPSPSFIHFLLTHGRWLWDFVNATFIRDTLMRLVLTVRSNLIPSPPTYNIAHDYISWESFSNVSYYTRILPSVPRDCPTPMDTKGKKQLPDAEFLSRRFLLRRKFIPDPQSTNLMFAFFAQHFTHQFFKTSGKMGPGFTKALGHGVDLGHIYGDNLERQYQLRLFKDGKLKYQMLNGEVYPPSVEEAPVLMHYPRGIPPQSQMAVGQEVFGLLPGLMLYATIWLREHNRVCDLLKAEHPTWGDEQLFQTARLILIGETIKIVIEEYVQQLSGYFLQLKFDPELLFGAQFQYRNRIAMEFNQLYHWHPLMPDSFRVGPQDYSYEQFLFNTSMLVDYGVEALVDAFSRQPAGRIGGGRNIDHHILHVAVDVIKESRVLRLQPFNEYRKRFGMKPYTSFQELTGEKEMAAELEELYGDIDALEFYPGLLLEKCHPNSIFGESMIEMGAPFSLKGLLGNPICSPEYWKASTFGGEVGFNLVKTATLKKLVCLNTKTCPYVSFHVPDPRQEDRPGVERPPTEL
# Assay: NVS_ENZ_oCOX1: NovaScreen (NVS) Enzymatic Assay for sheep Cyclooxygenase-1 (Cox1) (AID 2283239);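 note: actives reduce cyclooxygenase activity so potencies are for inhibitors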
# Outline: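 Tested in duplicate at 25 uM, then in concentration series if active, against seminal vesicle extract from sheep. Enzyme activity was measured colorimetrically at 0.66 hour and normalised to DMSO.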
Structure (SMILES),outcome,AC50
CC[C@H](NC(=O)c1cc(F)ccc1NS(=O)(=O)c1cccc2cccnc12)c1ccccc1,inactive,–
CC/C(=C(/CC)c1ccc(O)cc1)c1ccc(O)cc1,inactive,–
CCCCCCCCOC(=O)c1cc(O)c(O)c(O)c1,inactive,–
Oc1ccc2ccccc2c1,–,5.35 µM (active)
Cc1c2ccccc2c(C)c2c1ccc1ccccc12,–,43.3 µM (active)
CCCOC(=O)c1cc(O)c(O)c(O)c1,–,12 µM (active)
CO[C@H]1/C=C/O[C@@]2(C)Oc3c(C)c(O)c4c(O)c(c(/C=N/N5CCN(C)CC5)c(O)c4c3C2=O)NC(=O)/C(C)=C\C=C\[C@H](C)[C@H](O)[C@@H](C)[C@@H](O)[C@@H](C)[C@H](OC(C)=O)[C@@H]1C,–,3.36 µM (active)
O=c1c(-c2ccc(O)cc2)coc2cc(O)cc(O)c12,inactive,–
CC(C)(C)c1cc(/C=C2\SC(N)=NC2=O)cc(C(C)(C)C)c1O,inactive,–
CCCCCc1ccc(N)cc1,–,7.04 µM (active)

# Test system: bovine Angiotensin II Receptor Type 2 (AT2), gene 407157
# Assay: NVS_GPCR_bAT2: NovaScreen (NVS) G Protein-Coupled Receptor Assay for bovine Angiotensin II Receptor Type 2 (AT2) (AID 2283240)
# Outline: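 Radioligand displacement on bovine cerebellar membranes, 1 hour incubation, filter-based scintillation counting; loss of signal vs DMSO. Duplicate single-point screen at 25 uM, then concentration-response to 50 uM maximum.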
Structure (SMILES),AC50,outcome
Cc1occc1C(=O)Nc1ccc(C(=O)N2CCC(F)(F)/C(=C\C(=O)N3CCC(N4CCCCC4)CC3)c3ccccc32)cc1,3.76 µM (active),–
O=C(O)Cn1c(=O)n(Cc2ccc(Br)cc2F)c(=O)c2ccc(Cl)cc21,–,inactive
COc1ccc2cc(S(=O)(=O)N[C@H](CC(=O)N[C@H](Cc3ccc(CN4[C@H](C)CCC[C@@H]4C)cc3)C(=O)N(C)C(C)C)c3ccc4c(c3)OCO4)ccc2c1,37.5 µM (active),–
COc1cc(C(=O)NC2CCN(C)CC2)ccc1Nc1ncc2c(n1)N(C1CCCC1)CC(F)(F)C(=O)N2C,14 µM (active),–
CN(C[C@@H](CC[N+]12CCC(C3CCCCC3)(CC1)CC2)c1ccc(Cl)c(Cl)c1)C(=O)c1cc(C(F)(F)F)cc(C(F)(F)F)c1,36.7 µM (active),–
